In PubChem BioAssay (Tox21) one finds Potency and outcome data, which are given here for nine compounds.

Assay [1] in a line: qHTS assay for identifying genotoxic compounds that show differential cytotoxicity against isogenic chicken DT40 cell lines with known DNA damage response pathways - wild type cell line (AID 743012). Also: nearly all actives have a fitted effect of over 60% in size. Also: potency is read from the fitted curve at half-maximal effect. In short, it runs like this:
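Luminescent ATP viability signal (CellTiter-Glo, 30 min RT) recorded after wild type DT40 cells were incubated with compounds for 40 h at 37 C/5% CO2.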

A short description of assay [2]: qHTS assay for identifying genotoxic compounds that show differential cytotoxicity against isogenic chicken DT40 cell lines with known DNA damage response pathways - Rev3 mutant cell line (AID 743014). Also: nearly all actives have a fitted effect of over 55% in size. Also: potency is read from the fitted curve at half-maximal effect. On the technique in general: Quantitative high-throughput screening tests each substance at several concentrations.
Assay [3] is described as follows: qHTS assay for identifying genotoxic compounds that show differential cytotoxicity against isogenic chicken DT40 cell lines with known DNA damage response pathways - Rad54/Ku70 mutant cell line (AID 743015). Also: nearly all actives have a fitted effect of over 60% in size. Also: potency is read from the fitted curve at half-maximal effect.
Assay [4] can be described thus: qHTS assay to identify small molecule antagonists of the androgen receptor (AR) signaling pathway - cell viability counter screen (AID 743033; also: nearly all actives have a fitted effect of over 45% in size).
The target in assay [5] is Androgen receptor (Homo sapiens) (UniProt P10275). The assay can be described thus: qHTS assay to identify small molecule antagonists of the androgen receptor (AR) signaling pathway (AID 743035; active = well fitted inhibition curve with a large enough effect in the signal ratio in the repeat runs, not every such curve was filed as active; inconclusive = weak or mixed curves, or effect the other way; inactive = no such curve, though single readings can be large or run the other way; the % refers to the signal ratio). The essentials: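 Quantitative HTS of the Tox21 10K library used HEK293 AR-UAS-bla cells stimulated with R1881 alongside compound for 16 h at 37C, followed by beta-lactamase FRET detection (LiveBLAzer B/G, 2 h, RT).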
Androgen receptor (Homo sapiens), sequence (P10275 whole entry, looked up): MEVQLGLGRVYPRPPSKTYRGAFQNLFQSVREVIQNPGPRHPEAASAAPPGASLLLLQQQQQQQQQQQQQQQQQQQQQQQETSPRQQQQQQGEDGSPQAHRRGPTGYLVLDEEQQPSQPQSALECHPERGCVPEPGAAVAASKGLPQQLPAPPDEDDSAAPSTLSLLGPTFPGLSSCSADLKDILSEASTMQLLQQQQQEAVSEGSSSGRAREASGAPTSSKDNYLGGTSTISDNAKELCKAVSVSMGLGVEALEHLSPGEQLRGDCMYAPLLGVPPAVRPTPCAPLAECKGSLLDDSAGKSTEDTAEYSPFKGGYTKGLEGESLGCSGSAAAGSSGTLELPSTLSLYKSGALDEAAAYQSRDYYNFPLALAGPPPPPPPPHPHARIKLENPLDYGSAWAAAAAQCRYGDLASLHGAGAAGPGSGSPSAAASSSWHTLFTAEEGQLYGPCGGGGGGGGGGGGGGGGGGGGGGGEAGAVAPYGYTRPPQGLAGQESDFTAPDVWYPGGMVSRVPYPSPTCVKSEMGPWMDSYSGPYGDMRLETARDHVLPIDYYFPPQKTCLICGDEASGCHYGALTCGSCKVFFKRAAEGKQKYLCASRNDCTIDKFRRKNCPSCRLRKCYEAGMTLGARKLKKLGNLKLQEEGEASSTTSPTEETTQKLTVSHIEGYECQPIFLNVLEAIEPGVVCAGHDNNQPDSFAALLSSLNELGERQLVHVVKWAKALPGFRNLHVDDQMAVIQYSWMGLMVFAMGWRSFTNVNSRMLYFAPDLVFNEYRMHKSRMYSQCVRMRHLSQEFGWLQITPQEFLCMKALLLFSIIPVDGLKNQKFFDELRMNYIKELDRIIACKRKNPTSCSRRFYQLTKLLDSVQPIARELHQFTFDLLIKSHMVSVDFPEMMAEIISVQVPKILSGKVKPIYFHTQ

For assay [6] the target is unchanged. Briefly: qHTS assay to identify small molecule agonists of the androgen receptor (AR) signaling pathway (AID 743036; active = well fitted activation curve with a large enough effect in the signal ratio in the repeat runs, with a control signal flat, not every such curve was filed as active; inconclusive = weak or mixed curves, or effect the other way; inactive = no such curve, though single readings can be large or run the other way; the % refers to the signal ratio). The essentials:
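AR-bla HEK293 cells, 2,000/well; 4 h preincubation 37C/5% CO2; compound (DMSO) 16 h at 37C; LiveBLAzer B/G FRET substrate 2 h RT; fluorescence intensity read-out.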

For assay [7] the target is unchanged. The assay can be described thus: qHTS assay to identify small molecule agonists of the androgen receptor (AR) signaling pathway using the MDA cell line (AID 743040; also: nearly all actives have a fitted effect of over 20% in size). In short, it runs like this:
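Stable MMTV-luciferase reporter in MDA-kb2 cells; note the promoter carries GR as well as AR response elements. 16 h compound treatment, 37C, 0% CO2; ONE-Glo luminescence endpoint.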

Assay [8] shares this target. Briefly: qHTS assay to identify small molecule antagonists of the androgen receptor (AR) signaling pathway using the MDA cell line (AID 743042; also: nearly all actives have a fitted effect of over 55% in size). The essentials: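 Antagonist mode: compounds plus R1881 agonist added to MDA-kb2 AR-luc cells, incubated 16 h at 37C. Luciferase reporter luminescence quantified, with multiplexed CellTiter-Fluor readout for cell viability.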

The nature of assay [9]: qHTS assay to identify small molecule antagonists of the thyroid receptor (TR) signaling pathway - cell viability counter screen (AID 743064). Also: nearly all actives have a fitted effect of over 50% in size. In short, it runs like this:
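GH3.TRE-Luc cells, 4 h pre-plating; cpd + T3 1 nM final; 37 °C 23.5 h; CellTiter-Fluor 30 min; fluorescence read.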

A short description of assay [10]: qHTS assay to identify small molecule antagonists of the thyroid receptor (TR) signaling pathway (AID 743065). Also: nearly all actives have a fitted effect of over 55% in size. Also: potency is read from the fitted curve at half-maximal effect. In short, it runs like this: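 Antagonism measured as loss of luciferase signal in GH3 cells stably carrying a TRE-luciferase reporter, co-treated with compound and T3 (1 nM final) for 23.5 h at 37 C. Viability was read in the same well by CellTiter-Fluor.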

Assay [11] deals with thyroid hormone receptor (rat, GH3 cells). The assay can be described thus: qHTS assay to identify small molecule agonists of the thyroid receptor (TR) signaling pathway (AID 743066; calls by dose curve).
The target in assay [12] is Estrogen receptor (Homo sapiens) (UniProt P03372). The assay can be described thus: qHTS assay to identify small molecule antagonists of the estrogen receptor alpha (ER-alpha) signaling pathway (AID 743069; active = well fitted curve in the direction sought with a large enough effect in the signal ratio in the repeat runs, not every such curve was filed as active; inconclusive = weak or mixed curves, or effect the other way; inactive = no such curve, though single readings can be large or run the other way; the % refers to the signal ratio). The essentials:
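Fluorescence intensity from a beta-lactamase FRET substrate served as the read-out. Cells: HEK293 with stably integrated ER-alpha-UAS-bla reporter. Agonist 17beta-estradiol was co-added with compounds; incubation 18 hr at 37C, substrate 2 hr at room temperature.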

Assay [13] is described as follows: qHTS assay to identify small molecule antagonists of the estrogen receptor alpha (ER-alpha) signaling pathway - cell viability counter screen (AID 743074; calls by dose curve; also: nearly all actives have a fitted effect of over 45% in size).
For assay [14], the target named is Estrogen receptor (Homo sapiens) (UniProt P03372). Briefly: qHTS assay to identify small molecule agonists of the estrogen receptor alpha (ER-alpha) signaling pathway (AID 743075; calls by dose curve; also: potency is read from the fitted curve at half-maximal effect).
Estrogen receptor (Homo sapiens), sequence (P03372 whole entry, looked up): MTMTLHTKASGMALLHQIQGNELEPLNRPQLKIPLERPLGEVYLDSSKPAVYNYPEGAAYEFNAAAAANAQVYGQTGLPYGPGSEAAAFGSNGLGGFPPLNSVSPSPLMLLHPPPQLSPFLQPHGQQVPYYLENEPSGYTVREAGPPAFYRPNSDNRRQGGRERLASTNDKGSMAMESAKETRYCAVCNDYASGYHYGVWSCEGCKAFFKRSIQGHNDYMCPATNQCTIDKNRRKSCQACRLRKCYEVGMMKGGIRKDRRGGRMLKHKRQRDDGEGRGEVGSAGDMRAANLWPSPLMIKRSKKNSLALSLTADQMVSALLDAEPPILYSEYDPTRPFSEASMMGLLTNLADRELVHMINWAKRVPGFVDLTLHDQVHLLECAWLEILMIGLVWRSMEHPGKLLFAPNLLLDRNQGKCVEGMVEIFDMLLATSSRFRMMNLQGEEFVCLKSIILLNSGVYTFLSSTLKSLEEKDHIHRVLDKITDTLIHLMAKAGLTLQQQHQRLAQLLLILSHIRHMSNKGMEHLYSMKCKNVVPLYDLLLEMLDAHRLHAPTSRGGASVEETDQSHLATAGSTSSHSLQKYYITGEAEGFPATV
Assay [15] has the same target. Briefly: qHTS assay to identify small molecule agonists of the estrogen receptor alpha (ER-alpha) signaling pathway using the BG1 cell line (AID 743079). Also: nearly all actives have a fitted effect of over 20% in size. Also: potency is read from the fitted curve at half-maximal effect. The settings on record: BG1Luc4E2 cells, ERE-luciferase agonist, 22 h; activation: at 70.3 µM (top of the series).
A short description of assay [16]: qHTS assay to identify small molecule antagonists of the estrogen receptor alpha (ER-alpha) signaling pathway using the BG1 cell line (AID 743080; calls by dose curve; also: nearly all actives have a fitted effect of over 25% in size). The essentials: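 Antagonist mode: compounds in DMSO were pinned onto BG1-Luc-4E2 cells alongside 17beta-estradiol agonist, incubated 21.5 h, and ERE-driven luciferase measured with ONE-Glo. Cytotoxicity was multiplexed using CellTiter-Fluor fluorescence.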

A short description of assay [17]: qHTS assay to identify small molecule antagonists of the estrogen receptor alpha (ER-alpha) signaling pathway using the BG1 cell line - cell viability counter screen (AID 743081).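 Also: compound given together with 17beta-estradiol as the ER stimulus; nearly all actives have a fitted effect of over 45% in size.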
For another assay, the target named is Aromatase (Homo sapiens) (UniProt P11511). The assay can be described thus: qHTS assay to identify aromatase inhibitors (AID 743083). Also: nearly all actives have a fitted effect of over 55% in size. Also: potency is read from the fitted curve at half-maximal effect.
Aromatase (Homo sapiens), sequence (P11511 whole entry, looked up): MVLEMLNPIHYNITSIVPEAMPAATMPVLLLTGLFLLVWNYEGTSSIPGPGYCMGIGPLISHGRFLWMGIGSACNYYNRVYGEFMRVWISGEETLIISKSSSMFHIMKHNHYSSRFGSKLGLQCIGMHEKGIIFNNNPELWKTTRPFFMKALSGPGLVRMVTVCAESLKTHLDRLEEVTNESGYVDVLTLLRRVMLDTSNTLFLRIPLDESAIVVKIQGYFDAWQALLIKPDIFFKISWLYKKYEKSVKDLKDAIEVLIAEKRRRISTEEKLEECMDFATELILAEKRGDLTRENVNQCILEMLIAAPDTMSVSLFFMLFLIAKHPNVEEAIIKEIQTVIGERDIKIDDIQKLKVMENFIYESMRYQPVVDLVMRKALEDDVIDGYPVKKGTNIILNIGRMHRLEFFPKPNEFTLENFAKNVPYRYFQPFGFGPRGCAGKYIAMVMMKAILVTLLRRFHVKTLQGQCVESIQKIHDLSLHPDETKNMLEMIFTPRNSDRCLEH
Assay [18] can be described thus: qHTS assay to identify small molecule antagonists of the androgen receptor (AR) signaling pathway using the MDA cell line - cell viability counter screen (AID 743041; also: nearly all actives have a fitted effect of over 45% in size). The essentials: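 Using the breast carcinoma line MDA-kb2 AR-luc, test chemicals were co-incubated with R1881 for 16 h; CellTiter-Fluor reagent, added at 15.5 h, provided a fluorescence measure of live cells.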

The nature of assay [19]: qHTS assay to identify small molecule antagonists of the glucocorticoid receptor (GR) signaling pathway - cell viability counter screen (AID 720693). Also: nearly all actives have a fitted effect of over 55% in size.

The structures appear in SMILES notation. Active and inactive are the calls of the source. Unless noted, calls follow the shape of the dose curve; as a rule, active = well fitted curve in the direction sought with a large enough effect in the repeat runs; inconclusive = weak or mixed curves; inactive = no such curve, though single readings can be large; an effect the other way counts as inactive or inconclusive.

As to `ON(Cc1ccccc1)Cc1ccccc1`, the Potency result in [1], in assay [2], in assay [3], in assay [4], in assay [5] and in assay [6] was “inactive” throughout. In addition, the Potency result in assay [7], in assay [8], in assay [9], in assay [10], in assay [12] and in assay [13] was “inactive” each time. The Potency entry (in assay [14]; in assay [15]; in assay [16]; in [17]; in the assay with Aromatase (Homo sapiens)) was “inactive” in each case. Moreover, in assay [11], the outcome was inactive.

Take `OC/C(Br)=C(\Br)CO`: the Potency result in [1], in [2], in [3], in assay [4], in assay [18] and in assay [9] was “inactive” throughout. Also, the Potency entry (in assay [12]; in [13]; in assay [14]; in [16]; in assay [17]; with Aromatase (Homo sapiens)) was “inactive” in each case. Also, the result in assay [11] was inactive.

Regarding `O=C1OCCN1/N=C/c1ccc([N+](=O)[O-])o1`, the Potency entry in assay [19], in assay [12] and in assay [13] was “inactive” throughout. For the same compound, the call in assay [11] was inactive. Moreover, the Potency in assay [14] is 0.848 µM [inconclusive] (active); in assay [15] it was 0.168 µM (active); with Aromatase (Homo sapiens), 29.8 µM (active).

As to `Nc1nccs1`, the Potency result in assay [1], in assay [2], in [3], in [4], in [18] and in assay [9] was “inactive” in each case. Further, the Potency result (in [10]; in assay [13]; in [17]; with Aromatase (Homo sapiens)) was “inactive” in each case. In assay [11], the compound was classed as inactive.

On to `CCc1cccc(N(C)C(N)=Nc2cccc3ccccc23)c1`, for which the Potency is 5.96 µM (active) in assay [1], 11.9 µM (active) in assay [2], 11.9 µM (active) in assay [3] and 21.1 µM (active) in assay [10]. Also, the Potency result (in assay [4]; in assay [5]; in the assay with Aromatase (Homo sapiens)) was “inactive” in each case. The compound was called inactive in assay [11].

Turning to `O=C(O)c1cccc(O)c1`, the Potency result in assay [1], in [2], in assay [3], in [4], in assay [18] and in assay [9] was “inactive” each time. Besides, the Potency result in assay [12], in assay [13], in [14], in [15], in assay [16] and in [17] was “inactive” each time. Besides, the Potency result with Aromatase (Homo sapiens) is “inactive”. Also, the result in [11] was inactive.

With `O=[N+]([O-])c1cccc(S(=O)(=O)NCCNS(=O)(=O)c2cccc([N+](=O)[O-])c2)c1`, the Potency result in assay [19], in assay [3], in assay [4], in assay [18], in assay [8] and in assay [9] was “inactive” each time. In addition, the Potency result in [10], in [12], in [13], in assay [14], in [15] and in assay [16] was “inactive” throughout. Also, the Potency result (in [17]; with Aromatase (Homo sapiens)) was “inactive” each time. The call in assay [11] was inactive.

With `O=C1NCCN1`, the Potency entry in assay [19], in assay [3], in assay [4], in [18], in assay [12] and in assay [13] was “inactive” each time. Besides, the Potency entry (in [14]; in assay [15]; in [16]; in assay [17]; with Aromatase (Homo sapiens)) was “inactive” each time. Moreover, the outcome in assay [11] was inactive.

In the case of `CCCCCCCCCCOS(=O)(=O)O`, the Potency entry in [1], in assay [2], in assay [3], in assay [4], in [18] and in assay [9] was “inactive” throughout. The Potency entry in [12], in assay [13], in assay [14], in [15], in assay [16] and in assay [17] was “inactive” throughout. Moreover, the Potency entry in the assay with Aromatase (Homo sapiens) was “inactive”. The compound was classed as inactive in [11].
